Assay outcomes as filed in PubChem.
An excerpt weighted towards active compounds, which were near 1.5% of everything screened.
Mtb MbtI inh = inhibitors of Mycobacterium tuberculosis siderophore enzyme MbtI; 100,000 tested, 0.89% active; inhibition, % (no concentration beside the values); P9WFX0; AID 493033; purified MbtI enzyme, fluorescence intensity read-out; in the data active = inhibition mostly above about 56%, no sharp cut-off; inactive = mostly below about 77%
Target sequence (P9WFX0 whole entry, looked up): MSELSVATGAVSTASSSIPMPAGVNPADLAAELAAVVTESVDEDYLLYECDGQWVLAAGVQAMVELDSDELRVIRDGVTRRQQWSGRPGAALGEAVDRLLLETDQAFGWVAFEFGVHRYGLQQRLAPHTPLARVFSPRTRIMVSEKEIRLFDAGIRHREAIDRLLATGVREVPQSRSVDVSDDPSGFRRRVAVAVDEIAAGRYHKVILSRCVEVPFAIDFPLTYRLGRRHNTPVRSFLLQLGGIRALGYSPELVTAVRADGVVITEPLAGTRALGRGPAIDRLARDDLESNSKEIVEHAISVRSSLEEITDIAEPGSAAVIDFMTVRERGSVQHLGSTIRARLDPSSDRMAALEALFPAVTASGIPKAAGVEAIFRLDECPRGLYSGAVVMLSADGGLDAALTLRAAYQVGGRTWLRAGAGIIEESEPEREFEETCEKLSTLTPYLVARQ
AID504770 = growth inhibitors of E. coli YBA685 in a screen for V. cholerae RctB (chromosome II replication) inhibitors. E. coli YBA685 rctB-dependent plasmid, OD600 growth, 3 h; active compounds read low. z-score (no concentration beside the values). 130,000 tested, 0.27% active; in the data active = z-score below about -2, passing the limit was not always enough
Polio RdRp inh = inhibitors of poliovirus RNA polymerase binding and polymerization; % elongation, % (compound at 16.7 µg/mL); P03300; 150,000 tested, 0.66% active; AID 588519; poliovirus polymerase elongation, fluorescence polarization; active compounds read low; in the data active = % elongation below about 90%
MenB inh = Mtb MenB enzyme inhibition; P9WNP5; MenB enzyme assay, absorbance read-out; inhibition, % (concentration not given with the values); 100,000 tested, 0.43% active; AID 540299; in the data active = inhibition above about 21%, passing the limit was not always enough
Numbers without * were called inactive; . = not tested or not shown; + = active, no number.

SMILES | Mtb MbtI inh | AID504770 | Polio RdRp inh | MenB inh
C[CH2][Hg][S]c1ccccc1C(=O)O | -47 | -5.4* | 100 | 6
CN=C(Nc1ccnn1C(C)C)c1ccccc1 | -11 | -0.1 | 107 | -6
COC(=O)Cc1nc(-c2ccccc2)cs1 | 10 | 0.05 | 86* | 6
CCCc1nc(=S)[nH][nH]1 | 69 | 0.45 | 101 | -10
CCc1ccccc1NC(=O)CCC(=O)O | -9 | 0.6 | 100 | 32*
C1CNCC(CN2CCCC2)C1 (stereo not given) | -2 | 0.65 | 103 | 46*
Cc1cc(C)n(C(=O)C(C)NC(=O)c2ccccc2)n1 (stereo not given) | . | 0.1 | 104 | 23*
Cc1ccccc1NC(=O)c1sc2nc3c(cc2c1N)CN(Cc1ccccc1)CC3 | . | . | 107 | .
CC(C)Cn1cc(NC(=O)NCc2cccc(Cl)c2)c2ccccc2c1=O | . | . | 58* | .
NC(=O)c1ccc(NC(=O)CSC(=O)c2ccccc2)cc1 | 70* | -0.6 | 102 | .
COc1ccc(C2CC(c3cccs3)=NN2C(=O)Cn2nnc(-c3cccnc3)n2)cc1OC (stereo not given) | -31 | 0.9 | . | -7
COc1cc(C(=O)n2nc(C)c(Sc3ccc(Cl)cc3)c2C)cc(OC)c1OC | . | . | 103 | .
CCOCCCNc1ncnc2sccc12 | -11 | 2.4 | 83* | -14
CCOC(=O)c1oc2ccc(S(=O)(=O)Nc3cc4c(cc3C)n(C)c(=O)c(=O)n4C)cc2c1C | -16 | 0.85 | 102 | -12
CCCSc1nc2ccc(S(=O)(=O)N3CCOCC3)cc2[nH]1 | 93* | -0.1 | 64* | -20
Cc1ccccc1OCCSc1nnc(-c2cccs2)o1 | . | . | 109 | .
O=C(Sc1nc2ccccc2o1)c1ccccc1 | 95* | -1.4 | 100 | -50
C1=CSC(=C2SC=CS2)S1 | 45 | -3.6* | 59* | +
Cc1cccc(C(=O)c2c(N3CCOCC3)[nH]c(=O)c3ccccc23)c1 | 0 | -1.4 | 68* | -25
C/C(=N\NC(=O)c1ccn[nH]1)c1cc(O)ccc1O | 71* | -0.9 | 104 | -31
O=C(NC1=NCCS1)c1cc2c(s1)CCC2 | 2 | -2.4* | 103 | .
CN1C(=O)/C(=C2\SC(=S)N(C3CCS(=O)(=O)C3)C2=O)c2cc(Br)ccc21 (stereo not given) | 0 | -0.25 | 101 | 7
Oc1ccc2ccccc2c1CN1CCN(Cc2cccs2)CC1 | -9 | -1 | 98 | -5
O=C(CNC1CC1)Nc1c(Cl)cccc1Cl | 17 | 0.25 | 101 | -7
CN(CCCc1[nH]nc(N)c1C#N)c1nc(-c2cccs2)nc2ccccc12 | -19 | -0.3 | 108 | -32
SMILES | Mtb MbtI inh | AID504770 | Polio RdRp inh | MenB inh
Cc1ccc(C(=O)NC(C)C)cc1C | -18 | -1.2 | 101 | 7
CC1=C(C)CC2C(=O)N(c3ccc(N4CCOCC4)cc3)C(=O)C2C1 (stereo not given) | -3 | 0.75 | 100 | .
Cc1cc(C(=O)N2CCN(S(=O)(=O)c3ccccc3)CC2)no1 | -5 | -0.9 | 105 | -16
Cc1ccc(CC(C#N)Sc2nnc(C)n2Cc2ccccc2)cc1 (stereo not given) | -2 | 0.2 | 107 | -6
Clc1cccc2sc(N3CCCC3)nc12 | -1 | -0.8 | 102 | -4
CCOc1ccc2nc(NC(=O)c3cccc(OC)c3)sc2c1 | 104 | 0.05 | 98 | -42
Cc1cc(C)cc(OCc2cc(=O)n3c4c(sc3n2)CCCC4)c1 | . | . | 78* | .
CCCn1c(=O)/c(=C\c2ccco2)s/c1=C(/C#N)c1nc2ccccc2s1 | -6 | -0.95 | 44 | -16
CCS(=O)(=O)N1CCN(S(=O)(=O)c2ccc(C)cc2)CC1 | -18 | -0.25 | 100 | -14
O=C(NC1CCN(Cc2ccccc2)CC1)c1cc(-c2ccccc2)n[nH]1 | 3 | -0.85 | 104 | -11
CC1CCCCN1C(=O)c1cccc(C#N)c1 (stereo not given) | -3 | 0 | 104 | 4
CC[n+]1ccsc1Nc1c(C)cccc1C | . | -0.1 | . | .
COc1ccc(NS(=O)(=O)c2ccc3oc(SCC(=O)N4CCc5ccccc5C4)nc3c2)cc1 | 22 | 1.4 | 105 | 11
CCCNC(=O)CSc1nnc(C)o1 | 12 | -0.5 | 101 | -9
COc1ccc(NC(NC(C)=O)(C(F)(F)F)C(F)(F)F)c(OC)c1 | -2 | 0.25 | 102 | 10
S=C(c1ccc(-c2ccc(Cl)cc2)o1)N1CCOCC1 | 77* | -1.3 | 99 | -30
O=C(c1noc2c1CCCCC2)N1CCCCC1 | -58 | 1.3 | 103 | -12
CC1CCC[S+](c2cc(O)ccc2O)C1 (stereo not given) | 101* | -0.85 | 101 | 7
CCOC(=O)N1CCC(NC(=O)CNC(=O)c2ccco2)CC1 | -16 | -2.7* | . | .
Cc1ccc(C(=O)OCc2ccc(C#N)cc2)c(O)c1 | -10 | 1.5 | 104 | -22
CC(=O)NC1[C@@H](O)OC(CO)[C@@H](O)[C@H]1O[C@H](C)C(=O)O (stereo not given in full) | -7 | . | 101 | -11
COC(=O)c1c(-c2cccs2)csc1NC(=O)COc1c(C)ccc(C)c1C | . | . | 62* | .
